Source: PubChem BioAssay (NCATS)
Inconclusive results are not listed. The source made the active and inactive calls. The call rests on the fitted dose curve; in most records, active means well fitted curve in the direction sought with a large enough effect; inconclusive means small, poorly fitted or top-dose-only effect, or another doubt; inactive means no such curve, though single readings can be large; an effect the other way counts as inactive or inconclusive.

Legend:
NIH3T3 = test: qHTS assay to identify novel small-molecules to repurpose for Merkel cell carcinoma treatment (AID 1296009); conditions: MCC and control cell lines, CellTiter-Glo viability, 72 h; at 44.8 µM (top of the series) unless noted; further: nearly all actives have a fitted effect of over 60% in size
Summary of the method: (§1)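 Viability readout: ATP luminescence (CellTiter-Glo) after 72 hr drug exposure at 37 degree celsius. Dose-response format was 8 points for NPC and 11 points for MIPE; data normalized to in-plate controls.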

UISO = test: as above; conditions: MCC and control cell lines, CellTiter-Glo viability, 72 h; series mostly up to 46 µM
Summary of the method: as §1

WaGa = test: as above; conditions: MCC and control cell lines, CellTiter-Glo viability, 72 h; series mostly up to 46 µM
Summary of the method: as §1

C33A = test: Primary qHTS to identify gynecologic anti-cancer compounds using libraries of approved drugs and bioactive compounds (AID 1345084); conditions: Gynecologic cancer cell panel viability, ATPlite luminescence, 48 h; series mostly up to 57.5 µM; further: nearly all actives have a fitted effect of over 55% in size
Summary of the method: (§2)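 Measured: luminescence after ATPlite addition (15 min, RT). Exposure: 48 h, 37 C, 5% CO2.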

CASKI = test: as above; conditions: Gynecologic cancer cell panel viability, ATPlite luminescence, 48 h; series mostly up to 57.5 µM
Summary of the method: as §2

Es-2 = test: as above; conditions: Gynecologic cancer cell panel viability, ATPlite luminescence, 48 h; series mostly up to 57.5 µM
Summary of the method: as §2

HeLa = test: as above; conditions: Gynecologic cancer cell panel viability, ATPlite luminescence, 48 h; series mostly up to 57.5 µM
Summary of the method: as §2

Hek293T = test: as above; conditions: Gynecologic cancer cell panel viability, ATPlite luminescence, 48 h, control line for the selectivity index; series mostly up to 57.5 µM
Summary of the method: as §2

JEG-3 = test: as above; conditions: Gynecologic cancer cell panel viability, ATPlite luminescence, 48 h; series mostly up to 57.5 µM
Summary of the method: as §2

OV90 = test: as above; conditions: Gynecologic cancer cell panel viability, ATPlite luminescence, 48 h; series mostly up to 57.5 µM
Summary of the method: as §2

PA-1 = test: as above; conditions: Gynecologic cancer cell panel viability, ATPlite luminescence, 48 h; series mostly up to 57.5 µM
Summary of the method: as §2

SKOV3 = test: as above; conditions: Gynecologic cancer cell panel viability, ATPlite luminescence, 48 h; series mostly up to 57.5 µM
Summary of the method: as §2

Tov-21-G = test: as above; conditions: Gynecologic cancer cell panel viability, ATPlite luminescence, 48 h; series mostly up to 57.5 µM
Summary of the method: as §2

Tov112D = test: as above; conditions: Gynecologic cancer cell panel viability, ATPlite luminescence, 48 h; series mostly up to 57.5 µM
Summary of the method: as §2

[1] = Drug repurposing screens with cells derived from glioblastoma tumor samples (AID 1345199); conditions: GBM patient neurospheres viability, ATP luminescence, 48 h; further: nearly all actives have a fitted effect of over 40% in size
Summary of the method: (§3)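 Primary testing used CD133+ neurospheres from four GBM patients, seven concentrations, 48 h exposure and ATP-based viability; confirmation added three slower-growing patient lines.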

CAOV3 = test: Primary qHTS to identify gynecologic anti-cancer compounds using libraries of approved drugs and bioactive compounds (AID 1345084); conditions: Gynecologic cancer cell panel viability, ATPlite luminescence, 48 h; series mostly up to 57.5 µM; further: nearly all actives have a fitted effect of over 55% in size
Summary of the method: as §2

astro = test: Drug repurposing screens with cells derived from glioblastoma tumor samples (AID 1345199); conditions: viability, ATP luminescence, 48 h; series mostly up to 45.9 µM; further: nearly all actives have a fitted effect of over 40% in size
Summary of the method: as §3

[2] = at 45.9 µM (top of the series), tumour line B
[3] = at 45.9 µM (top of the series), tumour line D
[4] = at 46 µM (top of the series), tumour line A
[5] = at 46.1 µM (top of the series), tumour line C
On the % scale 0 is the no-effect control and ±100 the full control effect.

CC(=O)N[C@H]1[C@H]([C@H](O)[C@H](O)CO)OC(C(=O)O)=C[C@@H]1N=C(N)N
inactive: outcome (NIH3T3) | outcome (UISO) | outcome (WaGa) | outcome (C33A) | outcome (CASKI) | outcome (Es-2) | outcome (HeLa) | outcome (Hek293T) | outcome (JEG-3) | Potency (OV90) | outcome (PA-1) | outcome (SKOV3) | outcome (Tov-21-G) | outcome (Tov112D) | activity, negative = cell killing [1, 2] -18.7% | activity, negative = cell killing [1, 3] -2.37% | activity, negative = cell killing [1, 4] -22.1% | activity, negative = cell killing [1, 5] -20.3%

CC(C)C[C@@H](N)C(=O)O
inactive: outcome (UISO) | outcome (WaGa) | outcome (C33A) | outcome (CAOV3) | outcome (CASKI) | outcome (Es-2) | outcome (HeLa) | outcome (Hek293T) | outcome (JEG-3) | Potency (OV90) | outcome (PA-1) | outcome (SKOV3) | outcome (Tov-21-G) | outcome (Tov112D) | activity, negative = cell killing [1, 2] 3.77% | activity, negative = cell killing [1, 3] 29.1% | activity, negative = cell killing [1, 4] 14.9% | activity, negative = cell killing [1, 5] -0.0622% | outcome (astro)

CNc1c2c(nn1C)CCCC2
inactive: outcome (UISO) | outcome (WaGa) | outcome (C33A) | outcome (CAOV3) | outcome (CASKI) | outcome (Es-2) | outcome (HeLa) | outcome (Hek293T) | outcome (JEG-3) | Potency (OV90) | outcome (PA-1) | outcome (SKOV3) | outcome (Tov-21-G) | outcome (Tov112D) | activity, negative = cell killing [1, 2] -7.34% | activity, negative = cell killing [1, 3] -0.633% | activity, negative = cell killing [1, 4] -5.91% | activity, negative = cell killing [1, 5] -14.3% | outcome (astro)

O=C(O)c1ccccc1OP(=O)(O)O
inactive: outcome (UISO) | outcome (WaGa) | outcome (C33A) | outcome (CAOV3) | outcome (CASKI) | outcome (Es-2) | outcome (HeLa) | outcome (Hek293T) | outcome (JEG-3) | Potency (OV90) | outcome (PA-1) | outcome (SKOV3) | outcome (Tov-21-G) | outcome (Tov112D) | activity, negative = cell killing [1, 2] -8.79% | activity, negative = cell killing [1, 3] 13.5% | activity, negative = cell killing [1, 4] -28.4% | activity, negative = cell killing [1, 5] -24.8% | outcome (astro)

C[C@]1(Cn2ccnn2)[C@H](C(=O)O)N2C(=O)C[C@H]2S1(=O)=O
inactive: outcome (UISO) | outcome (WaGa) | outcome (C33A) | outcome (CAOV3) | outcome (CASKI) | outcome (Es-2) | outcome (HeLa) | outcome (Hek293T) | outcome (JEG-3) | Potency (OV90) | outcome (PA-1) | outcome (SKOV3) | outcome (Tov-21-G) | outcome (Tov112D) | activity, negative = cell killing [1, 2] -6.98% | activity, negative = cell killing [1, 3] -15.1% | activity, negative = cell killing [1, 4] -24.4% | activity, negative = cell killing [1, 5] -1.25%

CCN(CC)S(=O)(=O)c1ccc(C(=O)O)cc1
inactive: outcome (UISO) | outcome (WaGa) | outcome (C33A) | outcome (CAOV3) | outcome (CASKI) | outcome (Es-2) | outcome (HeLa) | outcome (Hek293T) | outcome (JEG-3) | Potency (OV90) | outcome (PA-1) | outcome (SKOV3) | outcome (Tov-21-G) | outcome (Tov112D) | activity, negative = cell killing [1, 2] -12.2% | activity, negative = cell killing [1, 3] -3.35% | activity, negative = cell killing [1, 4] -16.8% | activity, negative = cell killing [1, 5] -15.2% | outcome (astro)

Cc1ccc(S(=O)(=O)NC(=O)NC2CCCCC2)cc1
inactive: outcome (UISO) | outcome (WaGa) | outcome (C33A) | outcome (CAOV3) | outcome (CASKI) | outcome (Es-2) | outcome (HeLa) | outcome (Hek293T) | outcome (JEG-3) | Potency (OV90) | outcome (PA-1) | outcome (SKOV3) | outcome (Tov-21-G) | outcome (Tov112D) | activity, negative = cell killing [1, 2] -0.759% | activity, negative = cell killing [1, 3] 4.18% | activity, negative = cell killing [1, 5] -11.1%
